Results taken from PubChem BioAssay (NCI).
Compounds without any hit were thinned out: in the full panel of roughly 83,000, 20% have a hit.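 Cell lines were cultured in 96-well plates, exposed to a single compound concentration, and assessed for percent growth 48 hours later.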 Calls of active or inactive are those of the source. The calls were made as follows: active = growth percent below 10; inactive = the rest.

These compounds were tested on IGROV1 ovarian (assay: NCI-60 one-dose screen, 48 h (100 = growth as untreated, 0 = no growth, -100 = all killed)). Settings: 10 µM unless noted.

Row | SMILES | growth
1 | COc1c(F)ccc(C(=O)Nc2ccc3nc(NC(=O)C4CCCN(S(=O)(=O)c5ccc(Br)s5)C4)sc3c2)c1F (stereo not drawn) | 81.5% (inactive)
2 | Cc1ccc(-c2nc(Nc3ccccc3S(N)(=O)=O)c3ccccc3n2)cc1 | 82.3% (inactive)
3 | Clc1cccc(Cl)c1/C=C/c1cc(/C=C/c2ccc(Br)cc2)c2ccccc2n1 | 96.6% (inactive)
4 | COc1ccc(/C=C/c2n(Cc3ccc4ccccc4c3)c3ccccc3[n+]2Cc2ccc3ccccc3c2)cc1 | -76.2% (active)
5 | C#CCOc1cc(N(CC)CC)ccc1C(C(=O)NC(C)(C)C)N(C(=O)C1CCc2cc(F)ccc2O1)c1ccc(Br)cc1 (stereo not drawn) | 80.2% (inactive)
6 | CSc1ccc(C(=O)Nc2ccc3nnn(/C(C#N)=C/c4ccccn4)c3c2)cc1 | -44.9% (active)
7 | COC(=O)/C=C/c1cccc2c1C(=O)NC(C)(c1cc3ccccc3oc1=O)N2 (stereo not drawn) | 32% (inactive)
8 | O=C(COc1ccc2c(c1)CCCC(=O)N2)NCc1ccccc1 | 111% (inactive)
9 | COc1ccc(Cc2nn(CC(=O)N/N=C/c3ccc(F)cc3)c(=O)c3c(C)noc23)cc1 | 39.7% (inactive)
10 | CCCSc1nc(NCCc2c[nH]c3ccccc23)c(C#N)c(-c2ccc(F)cc2)n1 | 85.8% (inactive)
11 | O=C(O)Cn1c(O)c(/C=C2/C=c3cc4c(cc3=NC2=O)OCCO4)sc1=S | 114% (inactive)
12 | COc1ccc(C(=O)/C=C/c2ccc(OCc3ccc(F)cc3)c(OC)c2)cc1OC | 17.5% (inactive)
13 | Cn1cc(-c2cc(N)n3nc(-c4c[nH]c5ccccc45)cc3n2)c2cc(Br)cnc21 | -41.9% (active)
14 | CC(=O)/C=C/c1cccc2c1C(=O)NC(C)(c1cc3cc(Br)ccc3oc1=O)N2 (stereo not drawn) | 25.3% (inactive)
15 | CCN(CC)c1ccc(/C=N/Nc2nc(-c3ccc(Br)cc3)cs2)c(O)c1 | 78.8% (inactive)
16 | CC1(C)CC[C@]2(C(=O)O)CC[C@]3(C)C(=CCC4[C@@]5(C)C[C@@H](O)[C@@H]6OC(c7ccco7)OC[C@@]6(C)C5CC[C@]43C)C2C1 (stereo partly drawn) | 31.6% (inactive)
17 | C/C(=N\N=C\c1cc([N+](=O)[O-])ccc1Cl)c1ccc2c(c1)Nc1ccccc1S2 | 40% (inactive)

Row | SMILES | growth
18 | CN(C)c1nc(NCCNS(=O)(=O)c2ccc(C3=Nc4c(N)nc(N)nc4NC(c4ccc(C(F)(F)F)cc4)C3)cc2)nc(Nc2ccc(F)cc2)n1 (stereo not drawn) | 35.8% (inactive)
19 | Cn1cc(-c2cc(N)n3nc(-c4cn(C)c5ccc(Cl)cc45)cc3n2)c2ccccc21 | 111% (inactive)
20 | O=C(/C=C/c1ccc(-c2ccccc2)cc1)c1nc2ccccc2n1Cc1ccc(Br)cc1 | 63.6% (inactive)
21 | COc1cc2c(c(OC)c1OC)C(=O)CC(c1cccc(NC(=O)c3cc(NC(=O)[C@H](CO)NC(=O)OC(C)(C)C)ccc3Cl)c1)O2 (stereo partly drawn) | 36.8% (inactive)
22 | CC(=O)c1cccc(NC(=O)CCC(=O)NS(=O)(=O)c2ccc(C)cc2)c1 | 115% (inactive)
23 | C#CCOc1ccc(/C=N/Nc2nc(-c3ccc(F)cc3)cs2)cc1OC | 72.6% (inactive)
24 | CC1(C)CC[C@]2(C(=O)O)CC[C@]3(C)C(=CCC4[C@@]5(C)C[C@@H](O)[C@@H]6OC(c7ccccc7Br)OC[C@@]6(C)C5CC[C@]43C)C2C1 (stereo partly drawn) | 35% (inactive)
25 | COc1cc2oc(-c3cccc(C(=O)Nc4ccc(Cl)cc4)c3)cc(=O)c2c(OCCNC(=O)[C@H](CCC(=O)OC(C)(C)C)NC(=O)OC(C)(C)C)c1OC | 89.9% (inactive)
26 | O=C(O)c1ccc(-c2ccc(/C=N/NC(=O)c3[nH]c4ccc(Br)cc4c3-c3ccccc3)o2)cc1 | 17.8% (inactive)
27 | CCCCc1c(Nn2cnnn2)no[n+]1[O-] | 35.8% (inactive)
28 | CC1=C(C(=O)OCc2ccccc2)C(c2c(O)cc(O)cc2O)n2c(nc3ccccc32)N1 (stereo not drawn) | 51% (inactive)
29 | O=C(/C=C/c1cccc(OCc2ccccc2)c1)c1nc2ccccc2[nH]1 | 60.3% (inactive)
30 | CC(=O)OCC1OC(OC2C(COC(C)=O)OC(n3cc(COc4ccc5ccc(=O)oc5c4)nn3)C(OC(C)=O)C2OC(C)=O)C(OC(C)=O)C(OC(C)=O)C1OC(C)=O (stereo not drawn) | 111% (inactive)
31 | COc1ccc2oc3c4[nH]c5ccccc5c4c4c(c3c2c1)C(=O)N(C(=O)OC(C)(C)C)C4=O | -1.25% (active)
32 | O=C(c1ccccc1)c1ccc2nc(-c3ccc(F)cc3)[nH]c2c1 | 45.9% (inactive)
33 | CC1(C)CC[C@]2(C(=O)Nc3ccc(Br)cc3)CC[C@]3(C)C(=CCC4[C@@]5(C)C[C@@H](O)[C@H](O)[C@@](C)(CO)C5CC[C@]43C)C2C1 (stereo partly drawn) | 38.2% (inactive)
